# Measured values taken from PubChem BioAssay AID720706 (Broad Institute, 2013).
# In all, about 350,000 compounds went through this assay and about 5,500 (1.6%) were called active.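 The calls were made as follows: active = significant combined selectivity score with lowered wild-type GFP, culture density cut under 30%, mutant RFP and density less affected; inactive = any of these conditions unmet.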 Many of the other results were omitted from the sample, so actives are more common in it than they were.
# Assay: GFP drop in mixed WT/humanized-ribosome E. coli culture – GFP/RFP fluorescence, OD600, single point, bacterial rRNA inhibitor project, primary screen (AID 720706)
# Details: E. coli WT GFP vs humanized-ribosome RFP mutants, 24 h; GFP signal change (wild-type ribosome): stronger effect = lower value, DMSO median 0, no signal -100; OD600 change: measured here: OD600 growth, DMSO median 0, no signal -100; RFP signal change: measured here: RFP humanized mutant strains, DMSO median 0, no signal -100, concentration not given here
SMILES,GFP signal change (wild-type ribosome),OD600 change [%],RFP signal change [%]
Cn1c(=O)n(C)c2cc(NS(=O)(=O)c3ccc(F)cc3)ccc21,0.225% (inactive),0.76,-4.92
COC(=O)c1c(C)cc(O)c(C)c1O,-0.355% (inactive),5.33,0.38
COc1ccc(NC(=O)Nc2ccc3c(c2)CC(=O)N([C@H](C)CO)C[C@H](C)[C@H](CN(C)S(=O)(=O)c2ccccc2)O3)cc1,0.245% (inactive),-2.9,0.358
O=C(N/N=C/c1cc(Br)c(O)c([N+](=O)[O-])c1)C(O)(c1ccccc1)c1ccccc1,-13.8% (inactive),-17.8,-3.16
Cc1ccc2c(c1)C1C[N+](C)(CC(=O)c3ccccc3)CCC1N2C(=O)c1ccccc1Cl (configuration not stated),-33.1% (active),-36.3,20.4
N#C[C@@H]1[C@H](c2ccccc2)[C@H](CO)N1C(=O)CN1CCOCC1,13.7% (inactive),21.2,0.395
Cc1ccc(S(=O)(=O)N(C)C[C@@H]2Oc3ccc(NC(=O)Cn4cnnn4)cc3CC(=O)N([C@H](C)CO)C[C@H]2C)cc1,-0.977% (inactive),0.458,-4.09
Cc1c(-c2ccccc2)n[nH]c1C(=O)N=Nc1c(O)[nH]c2ccccc12,-5.9% (inactive),-4.62,2.09
CC(=O)Nc1ccc(NC(=O)C2CCCN(S(=O)(=O)c3ccc(Cl)cc3)C2)cc1 (configuration not stated),6.79% (inactive),9.12,-1.21
O=C(COC(=O)Cc1ccc(Cl)cc1Cl)NCc1ccco1,-17.4% (inactive),-6.25,0.815
COc1ccc(Br)cc1CN1CCN(C(=O)c2cccc(OC)c2OC)CC1,-28.2% (active),-11.8,1.29
C[C@@H]1CN([C@@H](C)CO)S(=O)(=O)c2ccc(C#Cc3cccnc3)cc2O[C@@H]1CN(C)C,11% (inactive),15.5,0.337
COc1ccccc1C1/C(=C(/O)c2ccc(C)cc2)C(=O)C(=O)N1Cc1ccco1 (configuration not stated),6.88% (inactive),7.9,1.73
CCN(CC)CCOCCOc1ccc(Cl)c2ccccc12,-15.6% (inactive),-34.8,10.8
CNC[C@@H]1Oc2ccc(N(C)C)cc2CC(=O)N(C)C[C@@H]1C,-0.679% (inactive),1.44,-1.38
O=C(C[C@@H]1C[C@H]2c3cc(NS(=O)(=O)c4ccc(F)cc4)ccc3O[C@H]2[C@H](CO)O1)NCCc1ccccc1,0.771% (inactive),-17.4,2.06
CN1c2ccc(Br)cc2[C@@H]2[C@@H](CCN2C(=O)C2CCCC2)[C@H]1CO,-37% (inactive),-68.3,0.745
Cc1ccccc1NC(=S)NC(=O)Cc1ccc(Cl)cc1,-31.6% (active),-2.94,1.01
CCN(CC)CCN(C(=O)c1ccc(N2C(=O)CCC2=O)cc1)c1nc2cc3c(cc2s1)OCO3,4.92% (inactive),-10.9,-4.79
COc1ccc(CNC(=O)/C(C#N)=C/c2cccc(OC)c2OC)cc1,-12.3% (inactive),-6.5,1.12
C[C@H]1CN([C@@H](C)CO)C(=O)CCCn2nncc2CO[C@H]1CN(C)Cc1ccc2c(c1)OCO2,-1.02% (inactive),5.54,0.27
COc1ccc2c3c(n(C)c2c1)[C@@H](CO)N(C(=O)Nc1ccccc1F)CC31CCN(C(=O)c2ccccc2F)CC1,-2.62% (inactive),-3.48,-0.298
Cc1noc(C)c1S(=O)(=O)Nc1ccc2c(c1)CC(=O)N([C@H](C)CO)C[C@@H](C)[C@@H](CN(C)Cc1ccncc1)O2,-1.08% (inactive),6.97,0.021
CC(C(=O)NC1CCS(=O)(=O)C1)N1C(=O)/C(=C/c2ccc(Cl)cc2)SC1=S (configuration not stated),-21.1% (active),-15.7,1.14
